Test [1] can be described thus: qHTS RealTime-Glo MT Cell Viability Assay in HEK293 cells - 16 hour (AID 1224872). Also: nearly all actives have a fitted effect of over 50% in size. Also: potency is read from the fitted curve at half-maximal effect. In outline:
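Reads taken at 0, 8, 16, 24, 32 and 40 h from the same wells. HEK293 cells (600/well) carried RealTime-Glo reagents from seeding, with compound added after a 5 h settle at 37 C.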
A general note: qHTS replaces the single test concentration by a dilution series.

Test [2] is described as follows: qHTS RealTime-Glo MT Cell Viability Assay in HepG2 cells - 8 hour (AID 1224873). Also: nearly all actives have a fitted effect of over 55% in size. The procedure, abridged:
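HepG2 cells (600/well) mixed with RealTime-Glo MT reagent, settled 5 h at 37 C/5% CO2 before compound addition. Nonlytic NanoLuc luminescence from viable-cell prosubstrate reduction read repeatedly during 40 h treatment at 37 C.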

Test [3] can be described thus: qHTS RealTime-Glo MT Cell Viability Assay in HEK293 cells - 40 hour (AID 1224874). Also: nearly all actives have a fitted effect of over 50% in size. Also: potency is read from the fitted curve at half-maximal effect. The following applies: RealTime-Glo luminescence; max response: hits give low values. In outline: (§1)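 qHTS format; HEK293 cells with NanoLuc/prosubstrate reagent, 37 C/5% CO2 for 5 h pre-dosing; compounds 23 nL in DMSO; luminescence at each time point reflects viable cells.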
A short description of test [4]: A CellTox Green Cytotoxicity Assay to monitor cytotoxicity in HEK293 cells - 24 hour (AID 1224875). Also: series mostly up to about 77 µM; nearly all actives have a fitted effect of over 45% in size. In outline:
(§2)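 Each value comes from one timepoint of a single continuous run in which HEK293 cells with CellTox Green were exposed to compound for up to 40 h at 37 C, dye fluorescence rising with cell death.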

The nature of test [5]: A CellTox Green Cytotoxicity Assay to monitor cytotoxicity in HepG2 cells - 16 hour (AID 1224876). Also: nearly all actives have a fitted effect of over 45% in size. The procedure, abridged:
(§3)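 Continuous culture of HepG2 cells with a membrane-impermeant DNA dye; rising fluorescence marks dead cells. Compound exposure lasted up to 40 h at 37 C, with reads every 8 h from 0 h.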

The nature of test [6]: qHTS RealTime-Glo MT Cell Viability Assay in HepG2 cells - 32 hour (AID 1224877). Also: nearly all actives have a fitted effect of over 55% in size. The procedure, abridged:
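HepG2 suspension premixed with RealTime-Glo reagents is plated at 600 cells per well and left 5 h at 37 C/5% CO2. Compounds in DMSO then go in, and bioluminescence reflecting viable cell number is recorded over 40 h.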

A short description of test [7]: A CellTox Green Cytotoxicity Assay to monitor cytotoxicity in HepG2 cells - 24 hour (AID 1224878). Also: nearly all actives have a fitted effect of over 45% in size. The procedure, abridged: as §3
The nature of test [8]: A CellTox Green Cytotoxicity Assay to monitor cytotoxicity in HepG2 cells - 40 hour (AID 1224879). Also: nearly all actives have a fitted effect of over 40% in size. In outline:
as §3

The nature of test [9]: qHTS RealTime-Glo MT Cell Viability Assay in HEK293 cells - 0 hour (AID 1224880). Also: top concentration of the series differs between compounds; nearly all actives have a fitted effect of over 45% in size. In outline: as §1
Test [10] can be described thus: A CellTox Green Cytotoxicity Assay to monitor cytotoxicity in HEK293 cells - 32 hour (AID 1224881). Also: nearly all actives have a fitted effect of over 40% in size. The procedure, abridged: as §2

The values that follow come from PubChem BioAssay (Tox21).

Where “and” joins values, the source holds several entries; their conditions need not be identical. Identical values can stand only once. Inconclusive results are not listed. Calls of active or inactive are those of the source. Calls follow the shape of the dose curve; as a rule, active = well fitted curve in the direction sought with a large enough effect in the repeat runs; inconclusive = weak or mixed curves; inactive = no such curve, though single readings can be large; an effect the other way counts as inactive or inconclusive.
% is scaled to controls: 0 for no effect and ±100 for the full control effect.

`C/C=C/C(=O)N(CC)c1ccccc1C`: the Potency result in [1], in test [2], in test [4], in test [5], in test [6] and in test [7] was “inactive” in each case. For the same compound, the Potency result in test [8], in test [9] and in test [10] was “inactive” throughout. The max response in test [3] is 1.07% (inactive) and 4.13% (inactive).

Take `c1ccc2cc3ccccc3cc2c1`: the Potency entry in test [1], in [2], in test [4], in test [5], in test [6] and in test [7] was “inactive” each time. For the same compound, the Potency entry in test [8], in test [9] and in test [10] was “inactive” in each case. Also, the max response in test [3] is 1.77% (inactive) and 23.2% (inactive).

Consider `CCO[Si](CCCNC(N)=O)(OCC)OCC`, for which the Potency result in [1], in test [2], in test [4], in [5], in test [6] and in test [7] was “inactive” each time. Moreover, the Potency entry in test [8], in [9] and in [10] was “inactive” each time. For the same compound, the max response in test [3] was -7.6% (inactive) and 2.5% (inactive).

Consider `CC1(C)OC(=O)NC1=O`, for which the Potency result in test [1], in test [2], in test [4], in [5], in [6] and in test [7] was “inactive” each time. In addition, the Potency entry in test [8], in [9] and in test [10] was “inactive” in each case. Also, the max response in test [3] was -4.09% (inactive) and 7.44% (inactive).

Regarding `C=C[C@H]1CN2CC[C@H]1C[C@@H]2[C@@H](O)c1ccnc2ccc(OC)cc12`, the Potency in test [1] was 42.9 µM (active); in test [3] it was 48.2 µM (active). Also, the Potency entry in test [2], in test [4], in test [5], in test [6], in test [7] and in test [8] was “inactive” each time. For the same compound, the Potency result in test [9] and in test [10] was “inactive” in each case.

As to `O=C(O)c1ccc(O)cc1`, the Potency entry in test [1], in test [2], in [4], in [5], in test [6] and in [7] was “inactive” in each case. In addition, the Potency result in test [8], in test [9] and in [10] was “inactive” in each case. Moreover, in test [3], the max response was -0.345% (inactive) and 9.29% (inactive).

On to `C=C[C@@]1(C)CC(=O)[C@]2(O)[C@@]3(C)[C@@H](O)CCC(C)(C)[C@@H]3[C@H](O)[C@H](OC(C)=O)[C@@]2(C)O1`, for which the Potency entry in test [1], in test [2], in test [4], in test [5], in test [6] and in test [7] was “inactive” throughout. For the same compound, the Potency entry in [8], in [9] and in [10] was “inactive” each time. For the same compound, the max response in [3] was -11.8% (inactive).

For `O=C(O)c1cc(=O)[nH]c(=O)[nH]1`, the Potency entry in test [1], in test [2], in test [4], in test [5], in test [6] and in test [7] was “inactive” throughout. For the same compound, the Potency result in test [8], in test [9] and in test [10] was “inactive” each time. Moreover, the max response in test [3] was 10.8% (inactive) and 0.747% (inactive).

On to `CC1(C)C(C=C(Cl)Cl)C1C(=O)OCc1cccc(Oc2ccccc2)c1` (stereo not given), for which the Potency result in [1], in test [2], in [4], in test [5], in [6] and in test [7] was “inactive” throughout. In addition, the Potency result in test [8], in test [9] and in test [10] was “inactive” in each case. For the same compound, the max response in test [3] is -20.8% (inactive) and -17.3% (inactive).

On to `C[N+](C)(C)CCO`, for which the Potency entry in [1], in test [2], in test [4], in [5], in test [6] and in [7] was “inactive” throughout. Further, the Potency entry in [8], in test [9] and in test [10] was “inactive” each time. The max response in [3] is 15.9% (inactive) and 6.06% (inactive).

In the case of `CCC(Cc1c(I)cc(I)c(N)c1I)C(=O)O` (stereo not given), the Potency result in test [1], in [2], in test [4], in test [5], in test [6] and in test [7] was “inactive” each time. In addition, the Potency result in [8], in test [9] and in [10] was “inactive” in each case. Besides, the max response in [3] is 3.1% (inactive) and 8.35% (inactive).

On to `CN(Cc1cnc2nc(N)nc(N)c2n1)c1ccc(C(=O)N[C@@H](CCC(=O)O)C(=O)O)cc1`, for which the Potency entry in [1], in [2], in [4], in [5], in test [6] and in test [7] was “inactive” throughout. The Potency entry in test [8], in [9] and in test [10] was “inactive” in each case. Besides, the Potency in test [3] was 49 nM (active) and 53.5 nM (active).

In the case of `CC1=CC(C)(C)Nc2ccccc21`, the Potency entry in test [1], in test [2], in test [4], in test [5], in test [6] and in test [7] was “inactive” throughout. For the same compound, the Potency entry in test [8], in test [9] and in test [10] was “inactive” each time. Besides, in test [3], the max response is 5.64% (inactive) and -19.8% (inactive).

On to `COC(=O)CC(=O)OC`, for which the Potency entry in test [1], in test [2], in [4], in test [5], in test [6] and in test [7] was “inactive” in each case. Moreover, the Potency entry in [8], in [9] and in test [10] was “inactive” throughout. In addition, in test [3], the max response was 2.65% (inactive) and 1% (inactive).

Turning to `OC[C@H]1O[C@@H]2O[C@H]3[C@H](O)[C@@H](O)[C@@H](O[C@H]4[C@H](O)[C@@H](O)[C@@H](O[C@H]5[C@H](O)[C@@H](O)[C@@H](O[C@H]6[C@H](O)[C@@H](O)[C@@H](O[C@H]7[C@H](O)[C@@H](O)[C@@H](O[C@H]1[C@H](O)[C@H]2O)O[C@@H]7CO)O[C@@H]6CO)O[C@@H]5CO)O[C@@H]4CO)O[C@@H]3CO`, the Potency result in [1], in test [2], in test [4], in test [5], in [6] and in test [7] was “inactive” each time. Besides, the Potency result in [8], in test [9] and in test [10] was “inactive” throughout. The max response in test [3] was -4.99% (inactive) and 23.3% (inactive).

As for `Cc1ccc2c(c1)C(=O)OC2=O`, the Potency entry in test [1], in [2], in test [4], in test [5], in [6] and in test [7] was “inactive” in each case. Moreover, the Potency entry in [8], in test [9] and in test [10] was “inactive” throughout. The max response in test [3] is 5.67% (inactive) and 0.571% (inactive).

Take `CCCOCCO`: the Potency result in test [1], in test [2], in test [4], in [5], in [6] and in [7] was “inactive” throughout. For the same compound, the Potency entry in [8], in test [9] and in test [10] was “inactive” in each case. For the same compound, the max response in test [3] was 2.92% (inactive) and 1.86% (inactive).
